This is a sample that favours compounds with a hit; in the whole collection about 3% have one here.
Tau FP inhib: blocks human tau fibril formation measured by polarization. AID 1468. P10636. K18 P301L tau heparin fibrillization, Alexa594 FP, 6 h. Potency, µM (titrated, usually from 57.7 µM), for inactives: top-dose activity, negative = inhibition, most hits filed as inhibitors. 280,000 tested, 0.39% active; further: nearly all actives have a fitted effect of over 55% in size
Target sequence (P10636 561-689 P618L limits assumed): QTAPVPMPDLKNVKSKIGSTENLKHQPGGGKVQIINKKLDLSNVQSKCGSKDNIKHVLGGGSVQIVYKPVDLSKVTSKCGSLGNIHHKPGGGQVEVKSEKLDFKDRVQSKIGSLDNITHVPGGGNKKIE
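Steps: dispense K18 P301L tau (15 uM plus 0.24 uM Alexa 594 tracer, final) in pH 7 sodium acetate; add compound; add heparin (20 uM final); incubate 6 hr, 37 C; add ThT (30 uM final); after 1 hr ambient, read FP.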
Tau fibril ThT: inhibitors of human tau fibril formation, thioflavin T binding; 270,000 tested, 2.1% active; Potency, µM (series often up to 57.4 µM), for the others: top-dose activity, negative = inhibition, usual class: inhibitors; recombinant tau K18 P301L, heparin-induced fibrillization, ThT fluorescence; P10636; AID 1460; further: nearly all actives have a fitted effect of over 55% in size
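Heparin-induced fibrillization of the P301L-mutant K18 repeat-domain fragment of human tau was followed by ThT binding in quantitative high-throughput format.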
Tau fluor counter: counter-screen for tau fibril formation inhibitors; Potency, µM (highest dose often 57.7 µM), without a hit: top-dose activity change, negative = decrease; tau K18 P301L Alexa594 fluorescence, heparin fibrillization; AID 1463; 280,000 tested, 0.93% active; further: nearly all actives have a fitted effect of over 55% in size
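Human tau K18 P301L (15 uM unlabeled, 0.24 uM Alexa 594-labeled) in 100 mM sodium acetate pH 7 with 20 uM heparin, 6 hr at 37 C. ThT 30 uM added, 1 hr ambient; Alexa 594 FP and total fluorescence read at 555/632 nm.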
TRb-SRC2 inh: disrupts binding of human TR beta to SRC2 | 280,000 tested, 0.065% active | AID 1469 | TRbeta-SRC2 peptide binding, fluorescence polarization; receptor liganded with 1 µM T3 | Potency, µM (series often up to 106 µM), for the others: at the highest dose activity change, negative = inhibition, hits mostly inhibitors;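 further: plate controls were bound peptide for no effect and peptide without receptor for full effect; nearly all actives have a fitted effect of over 50% in size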
Target sequence (P10828 whole entry, looked up): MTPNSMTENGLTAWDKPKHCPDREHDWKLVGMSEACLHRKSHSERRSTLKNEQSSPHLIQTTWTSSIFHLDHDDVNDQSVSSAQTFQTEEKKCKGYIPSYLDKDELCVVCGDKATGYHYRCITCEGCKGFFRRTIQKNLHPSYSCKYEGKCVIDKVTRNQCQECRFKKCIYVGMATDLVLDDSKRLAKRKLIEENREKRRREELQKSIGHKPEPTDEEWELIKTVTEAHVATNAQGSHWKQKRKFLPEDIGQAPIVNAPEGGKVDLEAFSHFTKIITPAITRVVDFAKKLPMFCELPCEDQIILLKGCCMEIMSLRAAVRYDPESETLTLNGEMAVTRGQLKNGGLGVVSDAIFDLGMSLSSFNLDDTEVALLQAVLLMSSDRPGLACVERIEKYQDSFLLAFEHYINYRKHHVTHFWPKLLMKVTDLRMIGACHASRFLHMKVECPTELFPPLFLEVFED
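Quantitative HTS by FP: 0.6 uM TRb LBD, 20 nM labeled SRC2 20-mer, 1 uM T3, 5% DMSO; 5 hr ambient incubation; % activity per concentration and potencies from concentration series.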
TexasRed fluor: Texas Red fluorescence interference in TRb-SRC2 counter-screen. TRb/SRC2 Texas Red total fluorescence interference. Potency, µM (doses to about 106 µM), inactives show top-dose fluorescence change, negative = quenching. 280,000 tested, 0.29% active; active means well fitted curve in either direction with a large enough effect; inconclusive means small, poorly fitted or top-dose-only effect
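Human TRβ ligand-binding domain (0.6 uM) and Texas Red SRC2 peptide (20 nM) in Tris buffer with 1 uM T3 and 5% DMSO were incubated with pinned compound for 5 hr at ambient temperature. Total fluorescence was computed as S + 2P (555/632 nm).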
An asterisk follows results filed as active; [ ] = dose if it differs, or a comment. Unless noted, the call rests on the fitted dose curve; in most records, active means well fitted curve in the direction sought with a large enough effect; inconclusive means small, poorly fitted or top-dose-only effect, or another doubt; inactive means no such curve, though single readings can be large; an effect the other way counts as inactive or inconclusive. Unless noted, on the % scale 0 is the no-effect control and ±100 the full control effect; potency means the concentration at half of the fitted maximal effect.

Results for COc1ccc(-c2[nH]c(-c3ccc(C)cc3)nc2SCC(=O)Nc2nccs2)cc1 ?
Tau FP inhib: inconclusive; Tau fibril ThT: inconclusive; Tau fluor counter: 18µM*[quencher]; TRb-SRC2 inh: 11%; TexasRed fluor: -5%

What do the screens show for `O=c1c(O)c(-c2ccc(O)c(O)c2)oc2c(OC3OC(CO)C(O)C(O)C3O)c(O)cc(O)c12` (stereo not given)?
Tau FP inhib: inconclusive; Tau fibril ThT: 14µM*; Tau fluor counter: -28%; TRb-SRC2 inh: 4%; TexasRed fluor: -2%

How did Cc1ccc(Cl)cc1N1CCN(C(=O)c2sc3nc4n(c(=O)c3c2C)CCC4)CC1 do in these assays?
Tau FP inhib: 2%; Tau fibril ThT: 2%; Tau fluor counter: -1%; TRb-SRC2 inh: -1%; TexasRed fluor: -7%

Results for COc1ccc(CNC(=O)C(C#N)c2nc3ccccc3nc2N2CCCC2)cc1 (stereo not given) ?
Tau FP inhib: -13%; Tau fibril ThT: -2%; Tau fluor counter: -29%; TRb-SRC2 inh: 2%; TexasRed fluor: -7%

How did O=C(COc1ccc(F)cc1)Nc1nnc(S(=O)(=O)N2CCc3ccccc32)s1 do in these assays?
Tau FP inhib: -2%; Tau fibril ThT: 2.8µM*; Tau fluor counter: -26%; TRb-SRC2 inh: -6%; TexasRed fluor: inconclusive

How did COc1ccc(-c2nc(SCC(=O)Nc3nccs3)c(-c3ccc(Cl)cc3)[nH]2)cc1 do in these assays?
Tau FP inhib: 5%; Tau fibril ThT: 3%; Tau fluor counter: 0%; TRb-SRC2 inh: 5%; TexasRed fluor: -2%

How did CCOc1ccccc1/C=N/NC(=O)Cc1csc(Nc2cccc(C(F)(F)F)c2)n1 do in these assays?
Tau FP inhib: 11%; Tau fibril ThT: -17%; Tau fluor counter: 20µM*[quencher]; TRb-SRC2 inh: -12%; TexasRed fluor: -1%

What do the screens show for `C=CCCCCCCCCCBr`?
TRb-SRC2 inh: 1%; TexasRed fluor: -3%

What do the screens show for `O=C1NN(c2ccccc2)C(=O)/C1=C/c1coc2ccccc2c1=O`?
Tau FP inhib: -1%; Tau fibril ThT: 11%; Tau fluor counter: 9%; TRb-SRC2 inh: -3%; TexasRed fluor: 1%

Results for Cc1[nH]c2ccccc2c1SCCNC(=O)c1ccccc1F ?
Tau FP inhib: 8%; Tau fibril ThT: inconclusive; Tau fluor counter: 25µM*[quencher]; TRb-SRC2 inh: -7%; TexasRed fluor: -1%

Results for Cc1cc(C)cc(NC(=O)Nc2cc(S(=O)(=O)N(C)C)ccc2C)c1 ?
Tau FP inhib: inconclusive; Tau fibril ThT: -13%; Tau fluor counter: 16µM*[quencher]; TRb-SRC2 inh: 1%; TexasRed fluor: -3%

What do the screens show for `COc1ccccc1N1CCN(C(=O)CNS(=O)(=O)c2ccc(Br)s2)CC1`?
Tau FP inhib: 4%; Tau fibril ThT: -14%; Tau fluor counter: -17%; TRb-SRC2 inh: inconclusive; TexasRed fluor: 79µM*[quencher]

Results for CCCOc1c(Cl)cc(C(=O)N(Cc2cccc(OC)c2)C2CCS(=O)(=O)C2)cc1Cl (stereo not given) ?
Tau FP inhib: 8%; Tau fibril ThT: inconclusive; Tau fluor counter: -21%; TRb-SRC2 inh: -7%; TexasRed fluor: 5%

Results for CCOc1ccc(NC(=S)Nc2ccc(OCC)cc2)cc1 ?
Tau FP inhib: 11%; Tau fibril ThT: inconclusive; Tau fluor counter: -20%; TRb-SRC2 inh: 3%; TexasRed fluor: 0%

What do the screens show for `O=C(CN1c2ccccc2Sc2ccccc21)NNC(=O)Nc1cccc(Cl)c1`?
Tau FP inhib: inconclusive; Tau fibril ThT: -4%; Tau fluor counter: 8.9µM*[quencher]; TRb-SRC2 inh: 3%; TexasRed fluor: 2%

How did COc1ccc(/C=N/Nc2ncccc2[N+](=O)[O-])c(OC)c1 do in these assays?
Tau FP inhib: 1%; Tau fibril ThT: 13µM*; Tau fluor counter: inconclusive; TRb-SRC2 inh: 3%; TexasRed fluor: -1%

What do the screens show for `CC1CCN(c2nc3ccc(C(=O)NCc4ccccc4Cl)cc3s2)CC1`?
Tau FP inhib: inconclusive; Tau fibril ThT: -3%; Tau fluor counter: -4%; TRb-SRC2 inh: 2%; TexasRed fluor: -1%

What do the screens show for `CCc1ccc(/C=N/NC(=O)c2ccccn2)cc1`?
Tau FP inhib: 1%; Tau fibril ThT: -7%; Tau fluor counter: 4%; TRb-SRC2 inh: 3%; TexasRed fluor: -1%

What do the screens show for `CCn1cc(/C=C/C(=O)Nc2ccn(Cc3c(F)c(F)cc(F)c3F)n2)cn1`?
Tau FP inhib: inconclusive; Tau fibril ThT: 22µM*; Tau fluor counter: -9%; TRb-SRC2 inh: 6%; TexasRed fluor: 0%

How did Oc1c(N=NC(=S)Nc2ccccc2F)c2ccccc2n1Cc1ccccc1Cl do in these assays?
Tau FP inhib: inconclusive; Tau fibril ThT: -19%; Tau fluor counter: inconclusive; TRb-SRC2 inh: 1%; TexasRed fluor: -2%

What do the screens show for `CC(C)(C)c1n[nH]c(=O)n(N)c1=O`?
TRb-SRC2 inh: -4%[201 µM]; TexasRed fluor: 2%[201 µM]

How did NC(=O)c1ccsc1N do in these assays?
Tau FP inhib: 32µM*; Tau fibril ThT: 20µM*; Tau fluor counter: -25%; TRb-SRC2 inh: -4%[53 µM]; TexasRed fluor: 0%[53 µM]

How did Cc1[nH]c2ccccc2c1/C=N/Nc1ccc(F)cc1F do in these assays?
Tau FP inhib: 5%; Tau fibril ThT: 13µM*; Tau fluor counter: inconclusive; TRb-SRC2 inh: 6%; TexasRed fluor: -10%

What do the screens show for `CCOc1ccc(NC(=S)Nc2ccc3nsnc3c2)cc1`?
Tau FP inhib: inconclusive; Tau fibril ThT: 2.5µM*; Tau fluor counter: 14µM*[quencher]; TRb-SRC2 inh: -7%; TexasRed fluor: -5%

Results for CCC1=Nc2cc(C(=O)NCC3CCCO3)ccc2Sc2ccc(Br)cc21 (stereo not given) ?
Tau FP inhib: 4µM*; Tau fibril ThT: inconclusive; Tau fluor counter: inconclusive; TRb-SRC2 inh: -10%; TexasRed fluor: 1%

What do the screens show for `CC(C)CN(CC(C)C)S(=O)(=O)N1CCC(C(=O)N2CCc3ccccc3C2)CC1`?
Tau FP inhib: 6%; Tau fibril ThT: -6%; Tau fluor counter: -5%; TRb-SRC2 inh: -3%; TexasRed fluor: -2%

Bioassay records: PubChem, National Center for Advancing Translational Sciences (NCATS)
